Measurements: PubChem BioAssay (NCI)
The panel holds about 83,000 compounds, 20% with a hit somewhere; the sample as a whole holds those more often.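 Step 1: grow cells in 96-well plates. Step 2: add test compound at a single concentration. Step 3: incubate 48 h. Step 4: record percent growth.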 Activity calls are given as the source filed them. How the source made its calls: active means growth percent below 10; inactive means the rest.

Test system: MDA-MB-468 breast
Experiment: NCI-60 one-dose screen, 48 h (100 = growth as untreated, 0 = no growth, -100 = all killed)
Settings: 10 µM unless noted

Row | Structure (SMILES) | growth
1 | O=[N+]([O-])c1cccc([I+]c2ccccc2)c1 | 20.2% (inactive)
2 | Cc1ccccc1N1C(c2ccccc2)=NNC12C=CC(=O)C=C2Cl (centres undefined) | 109% (inactive)
3 | COc1ccc(C(=O)OC2C(OC3C(O)COC(O[C@H]4C[C@H]5[C@@H]6CC=C7C[C@@H](O)CC[C@]7(C)[C@H]6CC[C@]5(C)[C@H]4[C@H](C)C(=O)CCC(C)C)C3OC(C)=O)OCC(O)C2O)cc1 (some centres undefined) | -34.1% (active)
4 | COc1ccc(C2=Cn3c(CCC(=O)c4nc5ccccc5[nH]4)nnc3SC2)cc1 | 77.4% (inactive)
5 | O=C(Cn1cncn1)Nc1ccc(-c2nc3ccccc3s2)cc1 | -29.7% (active)
6 | CC(=O)OCCC/C(=C\c1ccc2ccccc2c1)[N+](=O)[O-] | -55.4% (active)
7 | CC(C)(C)c1[nH]nc2c1C(c1cc3ccccc3[nH]c1=O)Nc1cc(C(=O)OCc3ccccc3)ccc1N2 (centres undefined) | 43.7% (inactive)
8 | CCCCCCCCCCCCCC(=S)NCCCC[C@H](NC(=O)OCc1ccccc1)C(=O)Nc1ccccc1 | 27.1% (inactive)
9 | C=C1C(=O)O[C@H]2[C@H]1CC/C(COC(=O)NCc1nc3ccccc3[nH]1)=C\CC[C@@]1(C)O[C@@H]21 | 43.7% (inactive)
10 | C=C1C(=O)O[C@H]2[C@H]1CC/C(COC(=O)/C=C\C(=O)NCc1ccc(Cn3c(=O)sn(-c4ccc(C#N)cc4)c3=O)cc1)=C\CC[C@@]1(C)O[C@@H]21 | -87.6% (active)
11 | O=C1C(Br)=C(c2ccccc2)C(=O)C(Br)=C1c1ccccc1 | 92% (inactive)
12 | CCN1C(=S)N(c2ccccc2)C2C1NN=c1s/c(=C3\C(=O)N(C(C)C)c4ccccc43)c(=O)n12 (centres undefined) | 94.5% (inactive)
13 | O=C(NC[C@H](O)CO)c1ccncc1Nc1ccc(I)cc1F | 103% (inactive)
14 | COc1ccc(NC(=O)c2ccc(NC3=C(c4ccc(Cl)cc4)C(=O)NC3=O)cc2)cc1 | 88.1% (inactive)
15 | CC(=O)OC[C@@]12Oc3c(cccc3-c3ccc(O)c4c3O[C@]3(COC(C)=O)C(=C4O)C(=O)C[C@H](C)[C@@H]3OC(C)=O)C(O)=C1C(=O)C[C@H](C)[C@@H]2OC(C)=O | -30.2% (active)
16 | N#Cc1nc(C#N)c(Sc2ccccc2)c(Sc2ccccc2)c1Sc1ccccc1 | -73.9% (active)
17 | CC(C)c1ccc(NC(=O)Nc2ccc(NC(=O)c3ccccc3N)cc2)cc1 | 81.4% (inactive)

Row | Structure (SMILES) | growth
18 | Cn1cc(-c2csc(-c3cn(CCNC(=O)OC(C)(C)C)c4ccc(F)cc34)n2)c2cccnc21 | 19.5% (inactive)
19 | N#CC(=Nc1cccc(F)c1)C1=C(O)c2ccccc2C1=O | 75.2% (inactive)
20 | Cc1cc(-c2ccc(N=Nc3c(S(=O)(=O)O)cc4cc(S(=O)(=O)O)cc(O)c4c3O)c(C)c2)ccc1N=Nc1c(S(=O)(=O)O)cc2cc(S(=O)(=O)O)cc(O)c2c1O | 109% (inactive)
21 | COc1cc2c3c(c1O)-c1ccccc1[C@@H]1OC(=O)N(CC2)[C@H]31 | 90% (inactive)
22 | CN(CCCNC(=O)CCOCCOCCOCCNC(=O)Cc1ccc2ccc3cccc4ccc1c2c34)CCCNc1cc(-c2ccc3ccccc3c2)nc2ccccc12 | -92.2% (active)
23 | Oc1ccc(N=Cc2ccc(OCc3ccccc3)cc2)cc1 | 97.6% (inactive)
24 | O=C(Nc1cccc2cccnc12)c1cc(C(=O)c2ccc(Cl)cc2)n2ccc(-c3ccncc3)cc12 | 108% (inactive)
25 | COc1ccc(Cl)cc1NC(=O)c1cc2c([nH]1)-c1nc(NC(=O)C(C)(C)C)sc1CC2 | 84.9% (inactive)
26 | Cc1ccc(Cc2cnc(NC(=O)/C(C#N)=C/c3ccc(-c4ccc(Cl)cc4)o3)s2)cc1 | 83.1% (inactive)
27 | O=C(/C=C(/C=C/c1ccc2[nH]ccc2c1)OB(F)F)/C=C/c1ccc2[nH]ccc2c1 | -57% (active)
28 | CCNc1nc(-c2ccc(Cl)c(OC)c2)c(-c2ccnc(NCCNS(=O)(=O)c3ccc(Cl)cc3)n2)s1 | -8.24% (active)
29 | COc1ccc(NC(=O)CCl)cc1 | 73.6% (inactive)
30 | Cn1c(/C=C/[N+](=O)[O-])cc2ccccc21 | -36.6% (active)
31 | COc1ccc(C(=O)c2ccc(C)cc2)c(OC)c1OC | 20.5% (inactive)
32 | NC(=O)Nc1ccc(-n2cnc3cc(-c4ccc(O)cc4)ccc32)cc1 | 129% (inactive)
33 | COc1cnc2c(c1)C(=O)c1c-2n(CCCN2CCNCC2)c(=O)c2cc([N+](=O)[O-])ccc12 | -74.8% (active)
34 | CCN1C(=O)N(CC)C2C1NN=c1s/c(=C\c3ccccn3)c(=O)n12 (centres undefined) | -26.9% (active)
